According to the supplement of paper PMC3724861:
This excerpt belongs to a sample that is enriched for hits. No count for the full screen is at hand.

test system: T1, Caupolican (Caup) homeodomain DNA-binding domain; experiment: PBM E-score (8-mer, recovered from the published 9-mer minima) (E-score (dimensionless, -0.5 to 0.5)); Drosophila protein; higher = stronger relative binding preference, active = 0.31 or more
T1 sequence: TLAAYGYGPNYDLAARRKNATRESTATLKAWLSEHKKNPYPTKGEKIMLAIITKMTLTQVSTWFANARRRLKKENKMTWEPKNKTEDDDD
How it was run: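 Caup's homeodomain DNA-binding domain (residues 214-303) was produced by in vitro transcription and translation and applied at 100 nM to custom-designed protein binding microarrays. Each value is an enrichment score giving relative binding preference for a short DNA word; higher means stronger. Published 9-mer scores were the minimum of their two constituent 8-mer scores, and the 8-mer values were recovered from those minima. A cutoff of 0.31 marks candidate binding sequences.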

PBM E-score, inactive:
ACAAGTGG 0.205, AGGTAAAT 0.153, GACAAACC 0.0748, CTGTTTGA 0.188, ATGTTCGG 0.244, CACATGGC -0.0837, GATGTAAA 0.305, CATACAAC 0.27, ATGGGAAG -0.07, ATATACTG 0.156, CTGTCGAC 0.0515, AGCACGTG 0.082, CGTGTGTA 0.283, GAAGACTC -0.0665, AACAAAGA 0.0783, CATTACAG 0.226, AGTACAAT 0.292, CTCTCCTC -0.078, ACATGAGT 0.305, ATTTGGAC 0.134, CCGTACAC 0.199, ATTACAGG 0.244, GCAAAGGC -0.087, AAGTGTAT 0.144, ACCAAGTA 0.0922, AAGTGGCT -0.132, TCGTATAA 0.121, ACACCGTC 0.0118, AGCGCAAG -0.181, GTAGATAA 0.14, CTCCGTGA -0.0581, AGCAACAC 0.186, CTCGTACA 0.238, AGGCAAGC -0.0636, CGAATAGA 0.0132, ACCACGTG 0.0775, AGTGTACG 0.152, AACTCGGG -0.0964, GAGTACAA 0.262, GAATGTAA 0.223, ACGTCAAT -0.00307, ATGGTGTC 0.142, ATTACACC 0.259, CCAATCAA 0.0187, AATACAAT 0.226, GACCTCAA 0.0301, TAGTGTGA 0.108, AAGTCTGT 0.139, GATTGTCA 0.13, AGTTGTAA 0.279, AGCTCAAT -0.0704, AGATGTCA 0.279, AATATTTC 0.0671, AAGTACAC 0.288, AGACTGCG -0.129, AGATCGGC -0.152, CAGAAGAG -0.0491, GATAGATC 0.0307, AACCATGG 0.0193, GTAAGAGA 0.016, AAGCCTGC -0.156, AGGTTATG 0.044, GACATCAA 0.296, AATGTTCC 0.2, AATGTTGG 0.115, GATGAACA 0.196, CCATAGCA 0.0725, AAATGTCC 0.126, ATAGGGGA -0.137, ATGGGAAC 0.0233, CTCATGGA 0.0584, GAAATGTA 0.131, CAGTTAAC -0.00501, ACCATGCA 0.0966, GGACCCAC -0.208, ACCATGCC -0.0174, ACGACAAA 0.194, GTGGTACA 0.277, GATGCCAA -0.0306, CTGAGCGC -0.211, ACAGCAAT 0.163, AGCATGCC -0.0456, ACACGACT 0.251, ATGGTACC 0.0486, ATAGCCAT 0.0738, AATTGCAT 0.0474, ACAAGTTC 0.233, AACGAACA 0.305, AACGCTGG -0.0926, GAACACTA 0.103, TACAAAAA 0.255, ACACCAGT 0.101, AGTCATAA 0.146

PBM E-score, active:
CATGTTAA 0.446, ACATGGTG 0.366, GTACATGA 0.435, ATCATGTA ≥ 0.435, ACATACAT 0.427, CTGTACAA 0.335, GACAAGGA 0.314, CAAGTACA 0.342, GAGATGTA 0.329, ACGACAAG ≥ 0.317, GGTTGTAA 0.333, CTGGTACA 0.319, CTACATGA 0.36, GACATGTA 0.477, ATGAACAC 0.332, GACAAACA 0.312, CCCATGTA 0.326, ACCTTGTA 0.412, GTTGTCAA 0.339, CGTGTACA ≥ 0.441, ATAACATC 0.318
